Source: PubChem
Rows were chosen to be rich in hits. Some 17% of all compounds tested hit in one or more screens of this group.
ClpP mod: qHTS Assay for Activators of ClpP; ATP-dependent Clp protease proteolytic subunit (Bacillus subtilis (strain 168)), P80244; purified B. subtilis ClpP, FRET peptide cleavage, 20 min; Potency, µM (series often up to 57.5 µM), for the others: top-dose activity change, negative = active; actives 1.9% (n = 340,000); active = well fitted falling curve with a large enough effect; inconclusive = small, poorly fitted or top-dose-only effect; inactive = no such curve, though single readings can be large or run the other way; note: the source files actives as falling curves though it sought activators and does not explain the sign; nearly all actives have a fitted effect of over 65% in size
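Buffer: 100 mM Tris/HCl pH8, 100 mM KCl, 0.05% low protease BSA, 2.5% glycerol, 0.01% Tween-20. ClpP 10 microg/mL final; 20 min RT; delta FRET normalized to ADEP and DMSO controls.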
DT40 TDP1 CPT: DT40-hTDP1 cell growth loss with CPT | chicken DT40 Tdp1-/-;hTDP1 cells + 20 nM CPT, ATP luminescence, 48 h | Potency, µM (doses to about 46.2 µM), inactives show top-dose activity change, negative = growth inhibition, hits mostly inhibitors | actives 12% (n = 420,000) | AID 686979; note: % is set by controls: 0 for no effect and ±100 for the full control effect; nearly all actives have a fitted effect of over 55% in size
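Chicken DT40 Tdp1-/- cells stably complemented with human TDP1 were seeded at 400 cells/well in medium containing 20 nM camptothecin, exposed to pin-transferred compounds, and grown at 37 °C for at least 48 hr. Viability was read as ATP luminescence.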
DT40 TDP1 no CPT: qHTS for Inhibitors of human tyrosyl-DNA phosphodiesterase 1 (TDP1): qHTS in cells in absence of CPT; DT40 Tdp1-/- hTDP1 cells, no CPT, ATP luminescence, 48 h; Potency, µM (series often up to 46.2 µM), for inactives: top-dose activity change, negative = growth inhibition, usual class: inhibitors; actives 15% (n = 420,000); AID 686978, 2013; note: % is set by controls: 0 for no effect and ±100 for the full control effect; nearly all actives have a fitted effect of over 55% in size
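Seeded 400 DT40-hTDP1 cells/well (vehicle DMSO, no 20 nM CPT); pinned compounds; ≥48 hr at 37 °C; CellTiter-Glo luminescence as viability measure.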
TDP1 inh: TDP1 (human) enzyme inhibition. recombinant TDP1, AlphaScreen DNA substrate cleavage. Potency, µM (top dose mostly 130 µM), inactives show at the highest dose activity change, negative = inhibition, usual class: inhibitors. actives 0.28% (n = 350,000); note: % is set by controls: 0 for no effect and ±100 for the full control effect; nearly all actives have a fitted effect of over 40% in size
Target sequence (Q9NUW8 whole entry, looked up): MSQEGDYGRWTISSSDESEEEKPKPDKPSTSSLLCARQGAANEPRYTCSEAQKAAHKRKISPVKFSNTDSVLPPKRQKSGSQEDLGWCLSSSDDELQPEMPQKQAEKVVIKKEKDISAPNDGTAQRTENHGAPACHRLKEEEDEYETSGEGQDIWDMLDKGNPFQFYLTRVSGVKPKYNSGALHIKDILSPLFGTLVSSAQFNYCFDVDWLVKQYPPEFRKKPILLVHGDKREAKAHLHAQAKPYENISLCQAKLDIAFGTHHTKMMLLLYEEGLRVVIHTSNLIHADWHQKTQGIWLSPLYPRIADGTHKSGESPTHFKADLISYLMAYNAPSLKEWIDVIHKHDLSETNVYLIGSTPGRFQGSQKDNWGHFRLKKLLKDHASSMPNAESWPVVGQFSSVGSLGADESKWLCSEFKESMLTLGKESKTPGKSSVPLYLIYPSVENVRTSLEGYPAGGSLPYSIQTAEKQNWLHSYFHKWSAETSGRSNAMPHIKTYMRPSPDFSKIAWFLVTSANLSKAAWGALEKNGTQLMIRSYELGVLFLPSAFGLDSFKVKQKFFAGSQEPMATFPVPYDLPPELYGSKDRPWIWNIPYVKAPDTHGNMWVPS
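AlphaScreen read-out: signal falls as enzyme removes the 3' tyrosine-FITC from a 5'-biotinylated DNA oligo (15 nM, 5 min, RT). Enzyme was E. coli-made recombinant Tdp1 at 1 nM, exposed to compound for 15 min beforehand; beads 10 ug/ml, 10 min.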
Starred values were filed as active, the others as inactive; ? = inconclusive; nt = not tested or not shown; [ ] = another dose, or the depositor's remark. Unless noted, calls come from the whole dose curve; as a rule, active = well fitted curve in the direction sought with a large enough effect; inconclusive = small, poorly fitted or top-dose-only effect, or another doubt; inactive = no such curve, though single readings can be large; an effect the other way counts as inactive or inconclusive. Potency is the fitted concentration of half-maximal effect.

SMILES	ClpP mod	DT40 TDP1 CPT	DT40 TDP1 no CPT	TDP1 inh
O=c1cc(-c2cccc(F)c2)[nH]c2cc(F)ccc12	nt	nt	nt	9%[234 µM]
CC(C)CCn1c(=O)c2sccc2n2c(CCCC(=O)Nc3ccc(C(C)C)cc3)nnc12	-12%	?	15µM*	5%
CCc1c(C)nc(N2CCN(c3ccc(OC)cc3)CC2)[nH]c1=O	-1%	?	21µM*	nt
O=C(Nc1ccc(N2CCOCC2)c(Cl)c1)c1cc2ccccc2o1	-1%	15µM*	21µM*	3%
O=C(Nc1nc2cc3c(cc2s1)OCCO3)c1ccncc1	?	?	23µM*	5%
O=S(Cc1ccccc1)CC(O)(c1ccc(Cl)cc1)c1ccc(Cl)cc1 (centres undefined)	1%	?	?	3%
Nc1c(C(=O)Nc2ccc3c(c2)OCCO3)nnn1Cc1ccc(F)cc1	11µM*	-18%	-24%	1%
O=C(NC1CCCCC1)N1CCN(c2ccccc2)CC1	-1%	-5%	-16%	4%[56.1 µM]
O=C(CCn1c(=O)c2cccn2c2cccnc21)N1CCN(c2ccc(Cl)cc2)CC1	-7%	10µM*	13µM*	3%
Cc1cc(NCc2ccccc2)c2ccccc2n1	-1%	21µM*	21µM*	3%
COc1ccccc1NS(=O)(=O)c1cc(NC(=O)c2ccccc2C)ccc1N1CCOCC1	-10%	?	?	nt
O=C(/C=C/c1ccc(F)cc1)NC(=S)NC1CCCCC1	3%	-20%	?	4%
O=C1CSC(c2ccc([N+](=O)[O-])cc2)N1c1ccc(O)cc1 (centres undefined)	-1%	-8%	-18%	nt
O=C(COCc1cc(-c2ccc3c(c2)OCO3)on1)NCc1ccc(F)cc1	-9%	?	-21%	-1%
C/C(=N\NC(=O)c1cc(-c2ccc(C)s2)[nH]n1)c1ccco1	-2%	?	18µM*	-5%
Cc1cc(C(=O)CCC(=O)Nc2cccc(F)c2)c(C)s1	-2%	?	?	nt
COc1ccc(C2C(C#N)=C(N)N(c3ccccc3C#N)C3=C2C(=O)CCC3)cc1CN1CCCC1 (centres undefined)	-7%	?	?	9%
CCOC(=O)c1cnc(-c2ccccc2)nc1Oc1ccc(Cl)cc1	1%	-8%	?	-2%
NS(=O)(=O)c1ccc(N=Nc2c(-c3ccccc3)[nH]n(-c3nc(-c4ccccc4)cs3)c2=O)cc1	-2%	9.2µM*	3.3µM*	8%
CCOC(=O)c1c(NC(=O)COC(=O)c2ccc(Cl)nc2)sc(C)c1C	-2%	-13%	-23%	nt
CCOC(=O)C1CCCN(S(=O)(=O)c2ccc(S(=O)(=O)N3CCCC3)cc2)C1 (centres undefined)	0%	4.6µM*	3.7µM*	2%
CCOc1ccc(C(C(=O)NC(C)(C)C)N(CCOC)C(=O)CCC(=O)Nc2ccccn2)cc1 (centres undefined)	nt	23%	2%	-2%
CCCOc1ccc(C(=O)Nc2ccc(CN3CCOCC3)cc2)cc1	1%	?	?	0%
CC(C)NC(=O)COc1ccc(S(=O)(=O)N(C)Cc2ccccc2)cc1	3%	?	?	1%
COC(=O)[C@@]12C[C@@H](CC(=O)N3CCCCC3)C(=O)N(Cc3ccccc3)C1=CCC(C)(C)C2	3%	?	18µM*	nt
SMILES	ClpP mod	DT40 TDP1 CPT	DT40 TDP1 no CPT	TDP1 inh
Cc1c(C(=O)N(Cc2ccncc2)CC2CCCO2)oc2c(F)cccc12 (centres undefined)	0%	-12%	-26%	1%
CCn1c(=O)[nH]c2cc(C(=O)Nc3cc(C)cc(C)c3)ccc2c1=O	nt	-17%	?	3%
CCS(=O)(=O)N1Cc2ccccc2CC1C(=O)N1CCN(c2cccc(C)c2C)CC1 (centres undefined)	-1%	?	15µM*	4%
COc1ccc(NC(=O)CC2C(=O)N(C)C(=S)N2CCc2ccccc2)cc1 (centres undefined)	-2%	?	?	5%
COc1ccc(CN2CSC(=S)N(Cc3ccc(OC)cc3)C2)cc1	1%	4.6µM*	15µM*	0%
C=CCN1CCN(C(c2ccccc2)c2nnnn2CCC(C)C)CC1 (centres undefined)	-3%	6.5µM*	6.5µM*	12%
CCOC(=O)[C@]12CCC=C1N(Cc1ccc(Cl)cc1Cl)C(=O)[C@H](CC(=O)N1CCOCC1)C2	3%	?	21µM*	nt
CCn1nc(C)cc1C(=O)N1CCCC(C(=O)c2ccccc2SC)C1 (centres undefined)	-1%	16µM*	18µM*	3%
CCOc1cc(/C=N\NC(=O)CN2CCOCC2)ccc1OCc1ccc(F)cc1	-1%	1%	?	8%
O=C(CN(c1ccc(Cl)c(Cl)c1)S(=O)(=O)c1ccccc1)N1CCc2ccccc2C1	1%	?	29µM*	5%
CC(C)(C)OC(=O)NCCCCCNC(=O)c1[nH]cnc1C(=O)Nc1cc(Br)ccc1F	5%	12µM*	5.8µM*	nt
CC1C(c2ccccc2)=NNc2nc3c(c(=O)n(C)c(=O)n3C)n21 (centres undefined)	-22%	?	12µM*	nt
O=C1N(Cc2cccc(Cl)c2)C[C@@H]2C[C@@H](c3cccn3-c3cccnc3)N3CCC[C@@]123	nt	?	21µM*	8%
Cc1cccc(OCC(=O)Nc2ccccc2OCc2cc(=O)n3cc(C)ccc3n2)c1	-4%	13µM*	?	11%
O=C(C[n+]1ccc2ccccc2c1)c1ccccc1	nt	4%	-6%	8%
Cc1ccc(/C=C/C(=O)Nc2ccccc2C(N)=O)cc1	177%	21µM*	?	-1%
CCOC(=O)c1cccc(NC(=O)CCC(=O)N2CC(C)Oc3ccc(C)cc32)c1 (centres undefined)	18%	23µM*	?	9%
Cc1cccc(-c2oc3ccc(-c4ccc5c(c4)OCO5)cc3c2C(=O)OCc2ccc(O)cc2)c1	5%	16µM*	?	nt
COc1ccc(CCNc2ncnc3c2c(-c2ccccc2)cn3-c2cccc(Cl)c2)cc1OC	?	7.3µM*	9.2µM*	0%
CCCCc1ccc(NC(=S)N2CCN(C)CC2)cc1	0%	-8%	?	4%
Cc1sc(C(C2C(=O)CC(C)(C)CC2=O)C2C(=O)CC(C)(C)CC2=O)cc1[N+](=O)[O-]	1%	?	23µM*	10%
CC1(C)CC(=O)c2cc(C(=O)Nc3ccc(Br)cc3)c(=O)[nH]c2C1	-7%	-19%	-11%	1%
